Results: the supplement of paper PMC12669032

System: Escherichia coli ED1a
Test: growth AUC relative to DMSO control (median of replicates) (fraction); higher = more growth (less inhibition), active = hit call of the paper
Conditions: 20 µM; 24 h;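 active = AUC reduced over 20% with Padj below 0.05 in at least 2 of 3 replicates; inactive = otherwise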
Summary of the method: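 Gut bacteria were grown singly in mGAM at 37 °C without oxygen, from OD600 0.05, alongside 20 µM compound in 1% DMSO, and OD600 was read each hour for 24 h. Area under the growth curve was normalised to the median of solvent-only wells per plate, or to row and column medians on the industrial chemical plate. The minimum OD was set to 0 beforehand, and the reported value is the median of three biological replicates grown on separate days.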

Growth AUC, inactive:
C=CCc1ccc(OC)c(OC)c1 0.994, CCNc1nc(NCC)nc(OC)n1 1.03, CCOC(=O)c1nc(C(Cl)(Cl)Cl)n(-c2ccc(Cl)cc2Cl)n1 1, Oc1ccc2ccccc2c1N=Nc1ccccc1 1.01, O=C(Nc1ccc(Cl)cc1C(O)c1ccccc1)c1ccncc1 (stereo unspecified) 0.997, CSC(=O)c1cccc2nnsc12 0.994, Cc1ccc2c(c1)[C@H](Nc1nc(N)nc(C(C)F)n1)[C@@H](C)C2 (stereo partly specified) 1.03, CCOC(=O)c1cnn(C)c1S(=O)(=O)NC(=O)Nc1nc(OC)cc(OC)n1 1.02, C/C=C/C(=O)Oc1c(C(C)CCCCCC)cc([N+](=O)[O-])cc1[N+](=O)[O-] (mixture of isomers) 0.976, CCOC(=O)C(C)N(C(=O)c1ccccc1)c1ccc(Cl)c(Cl)c1 (stereo unspecified) 1.03, COC(=O)c1c(Cl)ccc(Cl)c1OC 1.04, c1ccc(Sc2ccccc2)cc1 1.03, O=C(O)Cc1c[nH]c2ccccc12 1, Cc1cc(C)c(C2=C(O)C3(CCCC3)OC2=O)c(C)c1 0.997, CC(=O)Oc1c(Cl)c(Cl)c(Cl)c(Cl)c1Cl 0.936, CCNc1nc(NC(C)CC)nc(OC)n1 (stereo unspecified) 0.992, COc1cc(OC)nc(NC(=O)NS(=O)(=O)Nc2ccccc2C(=O)C2CC2)n1 1, CCCCC(CC)COC(=O)COc1cc(Cl)c(Cl)cc1Cl (stereo unspecified) 0.99, CSc1nnc(C(C)(C)C)c(=O)n1/N=C/C(C)C 1.04, CC[N+](CC)(CC(=O)Nc1c(C)cccc1C)Cc1ccccc1.O=C([O-])c1ccccc1 1.01, CCCCOCCOCCOCc1cc2c(cc1CCC)OCO2 1.03, CC(C)N(C(=O)CS(=O)(=O)[O-])c1ccc(F)cc1.[Na+] 0.983, CN(C)C(=O)Nc1ccc(Oc2ccc(Cl)cc2)cc1 0.95, [S] 0.976, COC(=O)c1csc(C)c1S(=O)(=O)NC(=O)n1nc(OC)n(C)c1=O 1, COc1c(Cl)ccc(Cl)c1C(=O)O 0.99
